mIDH1 inhibitor: blocks human mutant IDH1 R132H enzyme. O75874. IDH1-R132H enzyme, NADPH consumption, diaphorase/resazurin fluorescence. Potency, µM (series often up to 76.6 µM), without a hit: at the top dose activity change, negative = inhibition, usual class: inhibitors. 390,000 compounds, 0.093% hits. AID 602179; note: nearly all actives have a fitted effect of over 65% in size
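IDH1-R132H (0.5 ug/mL dispensed) in pH 7.5 Tris buffer was preincubated 30 min with compound, then given a substrate mix of 0.016 mM NADPH and 2 mM alpha-KG for 80 min at room temperature; remaining NADPH was read by diaphorase/resazurin fluorescence.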
TrxR1 substrate: is turned over as a substrate by rat TrxR1; Potency, µM (doses to about 114 µM), inactives show top-dose activity change, negative = substrate turnover; purified TrxR1 substrate turnover, NADPH consumption readout; 390,000 compounds, 0.01% hits; AID 588456; O89049; note: nearly all actives have a fitted effect of over 50% in size
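Rat TrxR1, dispensed at 90 nM, was prereduced with 400 uM NADPH (final) for 5 min at ~22 deg C, then incubated with compound 15 min before 400 uM selenite. A first-read NADPH fluorescence drop versus no-compound background flagged substrates.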
RGS4 inhibitor: inhibitors of human regulator of G protein signaling 4; P49798; Transcreener GDP fluorescence polarization, RGS4-accelerated GTP hydrolysis; Potency, µM (doses to about 114 µM), for the others: at the highest dose activity change, negative = inhibition, most hits filed as inhibitors; 390,000 compounds, 0.039% hits; note: nearly all actives have a fitted effect of over 75% in size
Target sequence (P49798 whole entry, looked up): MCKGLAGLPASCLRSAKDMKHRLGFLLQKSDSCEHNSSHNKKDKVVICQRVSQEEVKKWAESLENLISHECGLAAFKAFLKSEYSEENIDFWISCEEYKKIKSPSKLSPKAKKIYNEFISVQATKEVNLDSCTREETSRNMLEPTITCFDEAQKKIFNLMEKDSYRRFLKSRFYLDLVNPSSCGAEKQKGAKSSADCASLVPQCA
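MLSMR compounds (23 nl, pin-transferred) preincubated 10 min at room temperature with a 500nM (2x) first reagent, then RGS4 at 900nM (2x) plus Transcreener GDP mix added; fluorescence polarization (620/688 nm) read before and after 90 min at 30 °C.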
rTrxR1 inhibitor: inhibitors of rat thioredoxin reductase 1 | O89049 | recombinant rTrxR1, NADPH fluorescence consumption, selenite substrate | Potency, µM (series often up to 114 µM), inactives show at the top dose activity change, negative = inhibition, actives largely listed as inhibitors | 390,000 compounds, 1% hits; note: nearly all actives have a fitted effect of over 65% in size
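Rat TrxR1 (90 nM in the dispensed reagent) was pre-reduced with 400 uM NADPH for 5 min at room temperature, then incubated with compound for 15 min. After 400 uM selenite was added, NADPH fluorescence (Ex 340/Em 450 nm) was followed for 8 min.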
Eya2 inh: Eya2 (human) phosphatase inhibition. O00167. recombinant Eya2, OMFP fluorescence dephosphorylation (OMFP is methylfluorescein phosphate). Potency, µM (top dose mostly 76.9 µM), for the others: top-dose activity, negative = inhibition, actives largely listed as inhibitors. 330,000 compounds, 0.006% hits. AID 488837
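Eya2 (0.2 uM) preincubated 10 min at ambient with compound, then OMFP substrate added at 50 uM; 10 min reaction in 50 mM HEPES pH 7.5, 50 mM NaCl, 5 uM MgCl2, 0.05% BSA, 1 mM DTT. Fluorescence read at Ex 485/Em 525 nm.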
* = called active by the depositor; ? = inconclusive; nt = not tested or not shown; ! = not confirmed by another sample; [ ] = another dose, or the depositor's remark. Sampled rows, rich in hits. Any-hit rate of the full collection: about 1.1%. Calls come from the whole dose curve; as a rule, active = well fitted curve in the direction sought with a large enough effect; inconclusive = small, poorly fitted or top-dose-only effect, or another doubt; inactive = no such curve, though single readings can be large; an effect the other way counts as inactive or inconclusive. % is set by controls: 0 for no effect and ±100 for the full control effect; potency is the fitted concentration of half-maximal effect.

SMILES	mIDH1 inhibitor	TrxR1 substrate	RGS4 inhibitor	rTrxR1 inhibitor	Eya2 inh
CC(CN1c2ccccc2Sc2ccccc21)N(C)C (stereo unspecified)	-12%	17%[57.1 µM]	?	12µM*!	9%
CCOC(=O)N1C(=O)[C@@](CC)(c2ccccc2)N1C(=O)OCC	-8%[38.3 µM]	-9%	-34%	2.2µM*	12%
C/C(=C\c1ccc(C)o1)C(=O)c1c(C)cc(C)[nH]c1=O	8%	-9%	-7%	50µM*	-13%
CC1CCN(C(=O)COC(=O)/C=C/c2ccc(Br)o2)CC1	1%	-3%	?	25µM*	-3%
CCOc1ccc(N2C(=O)CC(NCCNc3ccc([N+](=O)[O-])cn3)C2=O)cc1 (stereo unspecified)	8%	-2%	-14%	?	-12%
N#C/C(=C/c1ccc(N2CCCCC2)o1)c1cccc(F)c1	10%	-9%	-112%	7.1µM*	16%
Cc1ccc(SCC(=O)N(C)CC(=O)Nc2cccc(F)c2)c(C)c1	0%	-8%	7%	-23%	-8%
COC(=O)c1cc(C#N)c(=O)[nH]c1C	-2%	0%	-16%	0%	-17%
CCOC(=O)Cc1csc(NC(=O)NC2(C(F)(F)F)Oc3ccccc3O2)n1	2%	-5%	?	11µM*	-16%
Cc1cccc(NC(=O)CN2C(=O)N/C(=C/c3ccc(C)o3)C2=O)c1	1%	3%	?	40µM*	-1%
Cc1ccc(Nc2nnc(SCC(=O)Nc3ncc(S(=O)(=O)c4ccc([N+](=O)[O-])cc4)s3)s2)cc1	5%	-6%	7%	-8%	5%
Cc1cc(C)cc(Cn2ncc(Cl)c(Cl)c2=O)c1	7%	4%	-35%	6.3µM*	-14%
CCC/C=C1/CCCOC(C(=O)NCCN2CCOCC2)(C(F)(F)F)C1 (stereo unspecified)	1%[38.3 µM]	-1%	-25%	-9%	nt
OC(CN1CCN(c2ccccn2)CC1)Cn1c2ccccc2c2ccccc21 (stereo unspecified)	10%	-3%	4%	28%	-4%
CCN(CC)Cc1cc(C(C)=O)ccc1OCC(C)C	1%	-5%	-15%	35µM*	3%
COc1ccc(N2C(=O)CC(Sc3nnnn3-c3ccc(F)cc3)C2=O)cc1 (stereo unspecified)	0%	3%[57.1 µM]	-10%	?	-5%
CC#CCN1c2ccccc2[C@]23C[C@@H](C(=O)OC)N(C(=O)c4ccc(Br)cc4)C2=NC(C(=O)OC)=C(C(=O)OC)[C@H]13	-6%	-8%	-5%	6%	nt
FC(F)(F)C1=Nc2cccc3cccc(c23)N1	11%	-4%	?	40µM*	-12%
CC(C)c1ccc(/C=C/c2[nH]c(=O)[nH]c(=O)c2[N+](=O)[O-])cc1	-8%	-6%	?	-12%	-24%
COc1ccc(C2C(C#N)=C(N)N(N(C)C)C3=C2C(=O)CC(C)(C)C3)cc1 (stereo unspecified)	0%	-2%	17%	5%	17%
O=C(Nc1ccc(OC(F)F)cc1)c1nc(S(=O)(=O)Cc2ccccc2F)ncc1Cl	nt	1%	nt	3.5µM*	nt
COc1cccc(NC(=O)CSc2ccc(-c3ccco3)nn2)c1	3%	5%	-30%	28µM*	10%
CCN(CC)c1ccc(C2Nc3cccc4cccc(c34)N2)cc1	10%	0%	-27%	2%	-21%
C=C(C)Cn1c(COc2ccccc2)nnc1SCC(=O)O	5%	5%	13%	20%	14%
Cc1ccc(N2C(=O)CC(Sc3ccccc3C(=O)O)C2=O)c([N+](=O)[O-])c1 (stereo unspecified)	0%	-3%	?	79µM*	-4%
CC(OC(=O)CCCN=C1NS(=O)(=O)c2ccccc21)C(=O)Nc1ccc(F)cc1Cl (stereo unspecified)	2%	-5%	-7%	-2%	5%
O=C1CCSC2(C(=O)N(Cc3ccc(F)cc3)c3ccccc32)N1c1ccccc1 (stereo unspecified)	?	6%	-13%	30%	nt
COc1ccccc1Nc1c2c(nc3ccc(NC(=O)c4ccc(OC)c(OC)c4)cc13)CCCC2	22%	-7%	-49%	11%	nt
O=C(CCN1C(=O)/C(=C/c2ccco2)SC1=S)Nc1ccc(C(=O)O)c(O)c1	0%	-9%	?	45µM*	6%
